From PubChem BioAssay
YopH inh – YopH tyrosine phosphatase inhibitors, primary screen, biochemical, fluorescence Ex485/Em525. inhibition, % (no concentration beside the values). 140,000 tested, 0.16% active. AID 898, 2007; in the data active = inhibition above about 50%
RmlC RmlD mix – RmlC and RmlD coupled enzyme inhibitors, primary screen, biochemical, 384-well, compound mixtures, retest; RmlC/RmlD coupled enzyme inhibition, 384-well mixture HTS; inhibition, % at 5.5 µM; 110,000 tested, 0.39% active; AID 1532, 2009; in the data active = inhibition above about 30%, passing the limit was not always enough; inconclusive = no clear call, values can overlap the other calls
* marks the source's active call; other numbers are inactive results; ? = inconclusive; nt = no result shown. Compounds with a hit are over-represented: about 0.44% of the library has one in this group of screens.

SMILES	YopH inh	RmlC RmlD mix
Cc1cc(=O)oc2cc(OCCCN3C(=O)c4ccccc4C3=O)ccc12	-27.8	nt
Cc1ccc2c(c1)CCCN2N=O	-21.2	nt
CCOC(=O)c1sc2nc(N3CCOCC3)c3c(c2c1N)CCCC3	-2.0	-183.9
O=C(NCC1CCCO1)c1coc2nc3ccccc3nc12 (stereo not given)	-24.0	29.0
CCN1CCN(CCCOc2ccc(-c3ccccc3)cc2)CC1	54.8*	6.1
Nc1ccc2nc(-c3ccc(Cl)cc3)[nH]c2c1	-0.3	8.8
Cc1cccc(Cn2c(C(C)(C)C)cc3cccnc32)c1	-0.5	15.8
CN(CC(=O)N1CCCc2c1c(=O)oc1ccc(O)cc21)Cc1ccccc1	51.0*	1.8
CCOC(=O)c1sc2nc(N3CCOCC3)c3c(c2c1N)CC(C)(C)N(C)C3	-18.1	22.6
COc1ccc2c(c1)c(=O)cc(C)n2CC(=O)NCc1ccco1	92.6*	-11.0
Cc1c(C)c2cc(Cl)c(O)c(CN3CCN(C)CC3)c2oc1=O	-21.4	97.3*
Clc1ccc(/C=N/c2c(-c3ccco3)nc3ccccn23)cc1	10.2	16.8
Cc1cc(-n2c(=O)c(C#N)cc3c(=O)n4ccccc4nc32)no1	-12.8	54.7*
COCCCn1cnc2c(c1=O)c1nc3ccccc3nc1n2-c1ccccc1	-48.6	12.0
CCOCCCn1c(=N)c(C(=O)NCc2ccc3c(c2)OCO3)cc2c(=O)n3cccc(C)c3nc21	-26.5	-1.7
Cc1c(C)c2cc(Cl)c(O)c(CN3CCCC(C)C3)c2oc1=O (stereo not given)	-49.1	112.5*
Cc1ccccc1-n1c(=O)c(C#N)cc2c(=O)n3ccccc3nc21	-18.4	123.1
CCOC(=O)C(NC(=O)CC)(N1CCc2ccccc2C1)C(F)(F)F (stereo not given)	-14.7	-11.9
NC(=O)c1ccc(N=Cc2ccc([N+](=O)[O-])s2)cc1	92.0*	nt
COC(=O)Cc1cnc(NC(=O)C2C3CCC(C3)C2C(=O)O)s1 (stereo not given)	50.9*	20.3
COc1ccc(Cl)cc1NC(=O)C12CCC(C)(C(=O)O1)C2(C)C (stereo not given)	-16.3	7.3
CCCc1cc(=O)oc2c(CN3CCCC3)c(O)c(Cl)cc12	-44.5	59.0*
CC(C)CC(=O)OC1C(N2CCOCC2)c2c(ccc(/C=C/C(=O)N3CCOCC3)c2O)OC1(C)C (stereo not given)	1.4	nt
Cc1oc2cc(O)ccc2c(=O)c1N1C(=O)c2ccccc2C1=O	-3.8	3.9
CC1CCN(CCC(=O)N2CCCc3c2c(=O)oc2ccc(O)cc32)CC1	61.2*	-16.6
SMILES	YopH inh	RmlC RmlD mix
CCN(CC)CCCNC(=O)Cc1c(C(=O)O)n(C)c2ccccc12	52.1*	-7.6
COC(=O)CSc1nc2cc(C)ccc2cc1C#N	-15.2	5.6
CC(=O)c1ccc2c(c1)CC(C)C(=O)N2C (stereo not given)	-41.4	nt
Cc1cc(C)n(-c2nc3c(c(=O)n(C)c(=O)n3C)n2CC(O)COc2ccccc2C)n1 (stereo not given)	-20.8	nt
CC(C)N(C(=O)COc1ccc(Br)cc1Cl)C(C)C	52.4*	3.0
Nc1ccc(-c2nc3ccccc3[nH]2)cc1	-30.2	18.8
Cc1ccccc1OCCSc1nnc(-c2cccnc2)n1N	-23.0	nt
CCCCOc1ccc(NC(=S)Nc2cc(C)nc(SCCCC)n2)cc1	-17.6	nt
CCC1(C)Cc2ccccc2-c2nc(NCCO)n(-c3ccccc3)c(=O)c21 (stereo not given)	-3.9	-0.6
Cc1cccn2c(=O)c3cc(C(=O)NCc4ccco4)c(=N)n(C(C)C)c3nc12	-22.1	15.4
COC(=O)c1cc(C(C)=O)n2ccccc12	10.9	-9.9
COC(=O)c1sc2nc(N3CCCCC3)c3c(c2c1N)CC(C)(C)N(C)C3	-6.7	37.2*
Cn1c(C(=O)N2CCN(C(=O)c3ccco3)CC2)cc2c(=O)n3ccccc3nc21	-28.8	96.4*
Cc1ccc2nc(-c3cccc(NC(=O)c4ccc5c(c4)OCCO5)c3)oc2c1	-24.8	2.2
CCCN1CCCc2cc(CN)ccc21	84.2*	1.0
CC1CCN(CCCNC(=O)c2coc3nc4ccccc4nc23)CC1	-23.2	18.6
CC1=CC2=NC(=O)CC(C)(C(=O)N(CC(=O)NC(C)(C)C)C3CCCC3)N2C=C1 (stereo not given)	34.5	5.6
CC(C)NS(=O)(=O)c1ccc2c(c1)NCC2	-21.2	nt
Nc1ccccc1C(=O)NCc1ccc(Cl)cc1	-21.8	nt
CCOc1ccccc1NC(=O)N1CCC(C(=O)c2ccc(F)cc2)CC1	-18.0	-5.6
O=C(Nc1ccc([N+](=O)[O-])cc1)Nc1ccc(OC(F)F)c(Cl)c1	-21.7	nt
COc1ccc(OC)c(NC(=O)CSc2nnc(C3CCCCC3)n2-c2ccccc2)c1	0.8	5.6
CCCCCCCCCCCCOC1OC(CO)C(O)C(O)C1NC(C)=O (stereo not given)	-22.4	nt
Cc1cc(C)c(C#N)c(SCC(=O)C(C)(C)C)n1	11.4	8.1
CCOC(=O)Nc1nnc(-c2ccc(OC)c(OC)c2)s1	2.1	31.3*
SMILES	YopH inh	RmlC RmlD mix
COc1cc(OC)c(C(=O)Nc2cccc(C(C)=O)c2)cc1OC	-9.3	-13.7
O=C(O)CCCCC1CCSS1 (stereo not given)	nt	73.5*
Cn1ccnc1Sc1ccc(/C=N/NC(=O)c2ccccc2O)cc1[N+](=O)[O-]	-26.9	nt
N#C/C(=C\c1cccc(Cl)c1)c1n[nH]c(Cn2cncn2)n1	-4.5	15.5
CC(C(=O)N1CCCc2c1c(=O)oc1ccc(O)cc21)N1CCc2ccccc2C1 (stereo not given)	52.5*	9.4
CCN1CCN(Cc2c(O)c(Cl)cc3c(C)cc(=O)oc23)CC1	10.5	?
Cc1cc(C)cc(N=Cc2ccc([N+](=O)[O-])s2)c1	86.3*	nt
COc1cccc(C(=O)NCC(=O)N/N=C/c2cccs2)c1	-22.2	nt
O=C1c2ccccc2C(=O)C12OC2c1cccc2ccccc12 (stereo not given)	98.6*	nt
COc1ccccc1NC(=O)N1CCC(C(=O)c2ccc(F)cc2)CC1	56.0*	-11.3
CC(C)OC(=O)CC(=O)CSc1nc2c(c(-c3cccs3)c1C#N)CCC2	-41.7	nt
CC1CCCN(C(=O)C(C)Sc2nc(-c3ccccc3)cc(C(F)(F)F)n2)C1 (stereo not given)	2.6	-12.2
CCN(CC)S(=O)(=O)c1ccc2oc(SCC3CN=C(c4ccc(OC)cc4)S3)nc2c1 (stereo not given)	-68.6	5.5
Cc1ccc2nc3c(cc(C(=O)NCC4CCCO4)n3C)c(=O)n2c1 (stereo not given)	-24.1	102.9*
Cc1cccn2c(=O)c3cc(C(=O)N4CCN(C(=O)c5ccco5)CC4)n(C)c3nc12	-12.4	nt
CN1C(=O)C(Cc2cccc3ccccc23)C(=O)N(C)C1=O	55.1*	8.0
Cc1ccc(S(=O)(=O)NNC(=O)c2sc(=S)n(C)c2C)cc1	-31.3	nt
Cc1ccc2nc3c(cc(C(=O)NCCCn4ccnc4)n3C)c(=O)n2c1	-57.2	61.6*
CCCCC(=O)Nc1ccc(NC(=O)c2ccc([N+](=O)[O-])cc2Cl)cc1OC	-35.4	nt
O=c1cc2c(nn1Cc1ccccc1Cl)-c1ccccc1CC2	9.4	-12.0
CN1C(=O)c2ccc(N(C)C)cc2C1=O	14.2	-2.6
